Assay results taken from PubChem BioAssay.
Where “and” joins values, the source holds several entries; their conditions need not be identical. Equal entries are not always repeated. Calls of active or inactive are those of the source.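 Rule for the calls, unless noted: active = normalized viability below 100% at a tested concentration; inactive = the rest.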

Experiments:
[1] = viability loss with induced miR-34 in A549 – imaging, A549 dox-inducible miR-34, nuclei and caspase counts, primary screen (AID 1347080;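 active = compounds whose cell count with miR-34 switched on is under 0.7 times the count with it off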); details: A549 miR-34 inducible, Hoechst nuclei count, 48 h
[2] = MELAS cybrid and Rieske KO viability enhancers – cell-based, MELAS cybrids, Rieske KO mouse fibroblasts, CellTiter-Glo, primary screen (AID 1508586;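 active = mean z-score across replicates of 1.96 or higher in either the MELAS or the Rieske mutant cell line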;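 note: z relative to plate mean and SD of compound and empty wells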); details: low glucose
[3] = drug combination growth inhibition, ovarian cancer – cell-based, oncology-focused library, rucaparib conditional, profiling panel (AID 1508598); details: patient-derived ovarian cancer cells, CellTiter-Glo viability, 144 h, stronger effect = lower value
[4] = growth inhibition, single agent or in combination, cell-based, chromothripsis tumors, cisplatin or BGB combos (AID 1671449; in the data active = inhibition above about 80%;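 note: cells exposed for 96 hours; 0% = vehicle DMSO and 100% = killing by high DMSO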); details: LFS_MB_P medulloblastoma cells
[5] = growth inhibition, single agent and combos, cell-based, chromothripsis tumors, cisplatin or BGB combos (AID 1671450; in the data active = inhibition above about 80%;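 note: cells exposed to compound for four days; 0% = vehicle DMSO and 100% = cell killing by high DMSO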); details: HDN33 neuroblastoma cells, stronger effect = higher value
[6] = growth inhibition, single agents and combos, ICB984, cell-based, cisplatin or BGB combos, synergistic combos for chromothripsis tumors (AID 1671451); details: ICB984 medulloblastoma cells, drug combinations, BGB IC20 combo, at 0.005 µM, stronger effect = higher value;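 note: cells exposed for 96 hours before readout; 0% = vehicle DMSO and 100% = killing by high DMSO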

C[C@@]1(c2nc3c(C(N)=O)cccc3[nH]2)CCCN1
-20.1% and -23.6%: inhibition ([5]; measured here: with BGB IC20 combination, at 0.5 µM)
0.497: z-score ([2]; Rieske KO mouse fibroblast survival, CellTiter-Glo 72 h)
-35.1% and -10.6%: inhibition ([5]; single agent, at 5 µM)
7270: cell count ([1]; measured here: total cells without miR-34 induction)
active: viability ([3]; at 0.000305 µM, OCI-P5x cells, without rucaparib) 83.4% | viability ([3]; at 0.00122 µM, OCI-P5x cells, with rucaparib 20 µM, 100% = cells with rucaparib alone) 97.2% | viability ([3]; at 0.0195 µM, OCI-P5x cells, with rucaparib 20 µM, 100% = cells with rucaparib alone) 98.2% | viability ([3]; at 0.0195 µM, OCI-P5x cells, without rucaparib) 95.2% | viability ([3]; at 0.0781 µM, OCI-P5x cells, with rucaparib 20 µM, 100% = cells with rucaparib alone) 91.6% | viability ([3]; at 0.313 µM, OCI-P5x cells, with rucaparib 20 µM, 100% = cells with rucaparib alone) 98.3% | viability ([3]; at 0.313 µM, OCI-P5x cells, without rucaparib) 91% | viability ([3]; at 1.25 µM, OCI-P5x cells, with rucaparib 20 µM, 100% = cells with rucaparib alone) 90% | viability ([3]; at 1.25 µM, OCI-P5x cells, without rucaparib) 87.4% | viability ([3]; at 5 µM, OCI-P5x cells, with rucaparib 20 µM, 100% = cells with rucaparib alone) 80.7% | viability ([3]; at 5 µM, OCI-P5x cells, without rucaparib) 91.4%
-43.5% and -1.75%: inhibition [6]
-38.7% and -21.7%: inhibition ([5]; BGB combo, at 5 µM)
-10.4% and -15.2%: inhibition ([5]; measured here: with cisplatin IC20 combination, at 0.5 µM)
-30.4% and -24.5%: inhibition ([4]; measured here: combination with cisplatin, at 0.5 µM, stronger effect = higher value)
inactive: fold change ([1]; stronger effect = lower value, cell number ratio, induced over uninduced) 0.941 | z-score ([2]; MELAS cybrid survival, CellTiter-Glo 48 h, stronger effect = higher value) -0.268 | viability ([3]; at 0.000305 µM, OCI-C5x cells, with rucaparib 10 µM, 100% = cells with rucaparib alone) 125% | viability ([3]; at 0.000305 µM, OCI-C5x cells, without rucaparib) 110% | viability ([3]; at 0.000305 µM, OCI-P5x cells, with rucaparib 20 µM, 100% = cells with rucaparib alone) 108% | viability ([3]; at 0.00122 µM, OCI-C5x cells, with rucaparib 10 µM, 100% = cells with rucaparib alone) 114% | viability ([3]; at 0.00122 µM, OCI-C5x cells, without rucaparib) 114% | viability ([3]; at 0.00122 µM, OCI-P5x cells, without rucaparib) 101% | viability ([3]; at 0.00488 µM, OCI-C5x cells, with rucaparib 10 µM, 100% = cells with rucaparib alone) 122% | viability ([3]; at 0.00488 µM, OCI-C5x cells, without rucaparib) 109% | viability ([3]; at 0.00488 µM, OCI-P5x cells, with rucaparib 20 µM, 100% = cells with rucaparib alone) 106% | viability ([3]; at 0.00488 µM, OCI-P5x cells, without rucaparib) 102% | viability ([3]; at 0.0195 µM, OCI-C5x cells, with rucaparib 10 µM, 100% = cells with rucaparib alone) 121% | viability ([3]; at 0.0195 µM, OCI-C5x cells, without rucaparib) 106% | viability ([3]; at 0.0781 µM, OCI-C5x cells, with rucaparib 10 µM, 100% = cells with rucaparib alone) 120% | viability ([3]; at 0.0781 µM, OCI-C5x cells, without rucaparib) 104% | viability ([3]; at 0.0781 µM, OCI-P5x cells, without rucaparib) 102% | viability ([3]; at 0.313 µM, OCI-C5x cells, with rucaparib 10 µM, 100% = cells with rucaparib alone) 132% | viability ([3]; at 0.313 µM, OCI-C5x cells, without rucaparib) 102% | viability ([3]; at 1.25 µM, OCI-C5x cells, with rucaparib 10 µM, 100% = cells with rucaparib alone) 111% | viability ([3]; at 1.25 µM, OCI-C5x cells, without rucaparib) 108% | viability ([3]; at 5 µM, OCI-C5x cells, with rucaparib 10 µM, 100% = cells with rucaparib alone) 123% | viability ([3]; at 5 µM, OCI-C5x cells, without rucaparib) 108% | inhibition ([4]; at 0.5 µM, stronger effect = higher value) -30.4% and -7.42% | inhibition ([5]; at 0.5 µM) -18.6% and -27.5%
-17.7% and -33.9%: inhibition ([4]; measured here: combination with BGB IC40, at 0.005 µM)
-25% and 2.08%: inhibition ([5]; cisplatin combo, at 5 µM)
1.01: fold change ([1]; measured here: relative caspase fold change +Dox/-Dox)
6840: cell count ([1]; measured here: total cells with miR-34 induction, stronger effect = lower value)
-24.1% and -57.4%: inhibition ([4]; measured here: combination with cisplatin, at 5 µM, stronger effect = higher value)
18.7% and -30.5%: inhibition ([4]; measured here: combination with BGB IC20, at 0.005 µM)
4.58% and -46.4%: inhibition ([4]; measured here: combination with BGB IC40, at 0.05 µM)
